The source of these data is PubChem BioAssay (NCI).

Test systems include NCI-H23 lung; NCI-H226 lung; HOP-62 NSCLC; NCI-H460 lung; HOP-92 NSCLC; NCI-H522 lung; A549/ATCC NSCLC; 786-0 renal; COLO 205 colon; DU-145 prostate; K-562 leukemia; MALME-3M melanoma; MDA-MB-231 breast; RXF 393 renal; SF-268 CNS; SF-539 CNS; UACC-257 melanoma; M14 melanoma; SF-295 CNS.
Experiment in all cases: NCI-60 one-dose screen, 48 h (100 = growth as untreated, 0 = no growth, -100 = all killed)
What all share (conditions): 10 µM unless noted

The panel holds about 83,000 compounds, 20% with a hit somewhere; the sample as a whole holds those more often.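 Single-dose data. Exposure time 48 hours. Values below 10 considered active.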 A number with no mark means an inactive call. Calls of active or inactive are those of the source.

With `COC(=O)[C@@H]1[C@H]2C[C@H]3c4[nH]c5cc(OC)ccc5c4CCN3C[C@@H]2C[C@H](OC(=O)/C=C/c2ccnc(OC)c2)[C@H]1OC`, the growth with NCI-H23 lung is 86.4%; in the experiment with NCI-H226 lung, 89.3%; with HOP-62 NSCLC it was 87%; in the experiment with NCI-H460 lung it was 102%; with HOP-92 NSCLC, 22.5%; in the experiment on NCI-H522 lung, 73.3%. In addition, the growth in the experiment with A549/ATCC NSCLC was 89%; with 786-0 renal it was 91.2%; in the experiment on COLO 205 colon, 76.3%; in the experiment with DU-145 prostate, 91.8%; in the experiment with K-562 leukemia, 99.3%; in the experiment with MALME-3M melanoma, 67.6%. In addition, the growth with MDA-MB-231 breast was -54.6% (active); in the experiment with RXF 393 renal, 92.4%; with SF-268 CNS, 84.1%; in the experiment on SF-539 CNS, 90.1%; in the experiment on UACC-257 melanoma it was 78.3%.
For the compound `COC(=O)C(N)CSC(c1ccccc1)(c1ccccc1)c1ccccc1` (stereo unspecified), the growth is 45.5% with NCI-H23 lung; 77.6% in the experiment with NCI-H226 lung; 44.6% with HOP-62 NSCLC; 8.85% (active) with NCI-H460 lung; 55.1% with HOP-92 NSCLC; -43.6% (active) in the experiment on NCI-H522 lung. The growth in the experiment with A549/ATCC NSCLC was 31.3%; with 786-0 renal, 53.7%; with COLO 205 colon, 1.18% (active); in the experiment on DU-145 prostate it was -24.3% (active); in the experiment with MALME-3M melanoma, 31.8%; with MDA-MB-231 breast, 3.44% (active). Besides, the growth is 1.07% (active) in the experiment with RXF 393 renal, 28.4% in the experiment with SF-268 CNS, -11.7% (active) in the experiment with SF-539 CNS and -6.93% (active) in the experiment on M14 melanoma.
As to `OCC(CO)(CCl)CCl`, the growth is 93.2% in the experiment with NCI-H23 lung; 101% in the experiment on NCI-H226 lung; 99% in the experiment with HOP-62 NSCLC; 106% with NCI-H460 lung; 86.4% with HOP-92 NSCLC; 91.1% with NCI-H522 lung. Also, the growth with A549/ATCC NSCLC was 76.7%; with 786-0 renal it was 100%; in the experiment on COLO 205 colon it was 105%; in the experiment with DU-145 prostate, 105%; in the experiment on K-562 leukemia it was 106%; in the experiment with MALME-3M melanoma, 101%. In addition, the growth was 94.8% in the experiment with MDA-MB-231 breast; 113% with RXF 393 renal; 98% with SF-268 CNS; 107% in the experiment with SF-295 CNS; 102% in the experiment on SF-539 CNS; 69.6% in the experiment with UACC-257 melanoma. In the experiment on M14 melanoma, the growth was 89.4%.
`C[C@@H](C(=O)O)c1ccc2c3cc(Cl)ccc3n(Cc3cc(=O)oc4ccc(Cl)cc34)c2c1`: the growth is 95.6% with NCI-H23 lung; 103% in the experiment on NCI-H226 lung; 103% in the experiment with HOP-62 NSCLC; 111% with NCI-H460 lung; 108% in the experiment on HOP-92 NSCLC; 90.7% in the experiment with NCI-H522 lung. In addition, the growth was 102% in the experiment with A549/ATCC NSCLC; 95.9% in the experiment with 786-0 renal; 113% with COLO 205 colon; 103% in the experiment with DU-145 prostate; 98.2% in the experiment with K-562 leukemia; 89.5% with MALME-3M melanoma. The growth with MDA-MB-231 breast is 106%; with RXF 393 renal it was 116%; in the experiment on SF-268 CNS it was 93.4%; in the experiment on SF-295 CNS, 103%; in the experiment with SF-539 CNS, 102%; in the experiment on UACC-257 melanoma it was 104%. Moreover, the growth with M14 melanoma is 100%.
In the case of `CC1(c2ccccc2)OC1C(=O)O` (stereo unspecified), the growth in the experiment with NCI-H23 lung was 94.1%; in the experiment with NCI-H226 lung, 104%; in the experiment on HOP-62 NSCLC it was 107%; in the experiment on NCI-H460 lung, 107%; in the experiment with HOP-92 NSCLC, 119%; in the experiment with NCI-H522 lung, 97.8%. Moreover, the growth with A549/ATCC NSCLC is 105%; with 786-0 renal it was 99.7%; with COLO 205 colon, 115%; in the experiment on DU-145 prostate, 108%; in the experiment with K-562 leukemia it was 111%; with MALME-3M melanoma it was 88.5%. In addition, the growth with MDA-MB-231 breast was 110%; in the experiment on RXF 393 renal, 103%; in the experiment with SF-268 CNS it was 106%; in the experiment on SF-295 CNS it was 101%; in the experiment on SF-539 CNS it was 96.1%; in the experiment on M14 melanoma it was 95.2%.
Turning to `Cc1cc(N(CCNc2ccnc3cc(Cl)ccc23)Cc2ccco2)nc(Cl)n1`, the growth was 14.2% in the experiment on NCI-H23 lung; -62.3% (active) in the experiment on NCI-H226 lung; -48.2% (active) with HOP-62 NSCLC; -59.8% (active) with NCI-H460 lung; -76.9% (active) in the experiment with HOP-92 NSCLC; -8.16% (active) in the experiment on NCI-H522 lung. For the same compound, the growth is -55.8% (active) in the experiment with A549/ATCC NSCLC; -92.8% (active) in the experiment on 786-0 renal; -53.5% (active) in the experiment with COLO 205 colon; 19.6% in the experiment with DU-145 prostate; -54.5% (active) with K-562 leukemia; -64.6% (active) with MALME-3M melanoma. For the same compound, the growth in the experiment on MDA-MB-231 breast was -75.4% (active); in the experiment with RXF 393 renal it was -79.8% (active); with SF-268 CNS, 30.9%; in the experiment on SF-295 CNS it was -75% (active); in the experiment on SF-539 CNS it was -80.8% (active); with UACC-257 melanoma, -29.2% (active).
As for `Cn1cc(-c2csc(-c3c[nH]c4ccccc34)n2)c2cccnc21`, the growth was 30.3% with NCI-H23 lung; 60.3% in the experiment with NCI-H226 lung; 14.6% in the experiment with NCI-H460 lung; 49.5% in the experiment on HOP-92 NSCLC; 5.06% (active) in the experiment with NCI-H522 lung; 40.3% with A549/ATCC NSCLC. For the same compound, the growth is 45.7% in the experiment with 786-0 renal; 9.57% (active) with COLO 205 colon; 16.5% with DU-145 prostate; 18.9% in the experiment on K-562 leukemia; 48.3% with MDA-MB-231 breast; 12.6% with RXF 393 renal. For the same compound, the growth in the experiment with SF-268 CNS was 45.4%; in the experiment with SF-295 CNS, 6.62% (active); in the experiment on SF-539 CNS, -1.15% (active); in the experiment on UACC-257 melanoma, 64.6%; with M14 melanoma, 23.8%.
For `Cn1c2ccccc2c2c3c(c4c5cccnc5[nH]c4c21)C(=O)N(O)C3=O`, the growth with NCI-H23 lung is 15.1%; with NCI-H226 lung, 74.3%; with HOP-62 NSCLC, 15.3%; in the experiment with NCI-H460 lung it was 14.7%; with HOP-92 NSCLC it was 78.9%; in the experiment on NCI-H522 lung, 47.6%. Moreover, the growth with A549/ATCC NSCLC was 62.3%; in the experiment on 786-0 renal, 36.6%; in the experiment on COLO 205 colon it was 22.4%; in the experiment on DU-145 prostate, 26.5%; in the experiment on K-562 leukemia it was 29.8%; in the experiment on MALME-3M melanoma, 58.2%. For the same compound, the growth in the experiment with MDA-MB-231 breast is 68.8%; in the experiment with RXF 393 renal, 59.5%; in the experiment with SF-268 CNS, 38.2%; in the experiment with SF-295 CNS, 37.6%; in the experiment on SF-539 CNS it was 16.6%; with M14 melanoma, 20.5%.
Regarding `COc1cc2nc(Cl)nc(Nc3cccc(C(=O)/C=C/c4ccccc4)c3)c2cc1OC`, the growth with NCI-H23 lung was 68.6%; in the experiment with NCI-H226 lung it was 66.1%; with HOP-62 NSCLC, 70.1%; in the experiment with NCI-H460 lung it was 89%; in the experiment on HOP-92 NSCLC, 82.2%; in the experiment on NCI-H522 lung it was 56.9%. The growth with A549/ATCC NSCLC was 74.5%; with 786-0 renal, 52.7%; with COLO 205 colon, 62.9%; in the experiment on DU-145 prostate it was 87.7%; with K-562 leukemia, 9.16% (active); in the experiment on MALME-3M melanoma, 78%. The growth in the experiment with MDA-MB-231 breast is 67.6%; in the experiment on RXF 393 renal it was 68.4%; in the experiment on SF-268 CNS, 85.9%; in the experiment on SF-295 CNS, 69.5%; with SF-539 CNS, 2.74% (active); in the experiment with UACC-257 melanoma it was 96.5%. In the experiment with M14 melanoma, the growth is 51.2%.
